# Compound activity deposited in PubChem by several laboratories.
# Gli-Sufu block = antagonists of Gli-Sufu signaling; Sufu-KO-LIGHT fibroblasts, Gli luciferase reporter luminescence; inhibition, % at 5 µM; 340,000 tested, 0.74% active; AID 588413;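 active = inhibition above about 55%, limit read from the data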;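 also: 0% = DMSO-treated cells and 100% = wells with medium but no cells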
# Beta cell apopt = beta cell apoptosis inhibition | INS-1E cytokine-induced death, ATP luminescence, 48 h; percent of positive-control rescue, neutral wells zero | protection from apoptosis, % (concentration not given with the values) | 300,000 tested, 0.8% active;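 active = Every replicate reaches about 75%, or at least half do and their mean reaches it too, limit read from the data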;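 also: 0% = cytokine-treated negative control wells and 100% = positive control rescue; higher means more ATP so stronger rescue from cytokine killing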
# Jurkat NFkB inh = lowers PMA/ionomycin-induced NF-kB signal in Jurkat cells. PMA/ionomycin-induced NF-kB luciferase reporter, luminescence. inhibition, % at 4 µM. 330,000 tested, 0.53% active; in the data active = inhibition above about 50%
# 697 NFkB inh = inhibitors of the PMA/ionomycin-induced NF-kB reporter in 697 B cells | 330,000 tested, 0.33% active | inhibition, % at 4 µM | 697 B-cell NF-kB luciferase reporter, 16 h; in the data active = inhibition above about 35%
# Jurkat NFkB conf = lowers PMA/ionomycin-induced NF-kB signal in Jurkat cells; inhibition, % at 4 µM; shares compounds with Jurkat NFkB inh; AID 435020; Jurkat NF-kB luciferase, 16 h; 2,700 tested, 27% active;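 active = inhibition reaching about 45% at 4 µM in either replicate, limit read from the data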;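 also: plate controls were PMA/ionomycin stimulated DMSO wells for no effect and unstimulated DMSO wells for full effect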
# An asterisk follows results filed as active; nt = not tested or not shown; ! = a repeat was not active. The list is not random: actives were taken first. Their share in the collection is about 1.8%.
SMILES,Gli-Sufu block,Beta cell apopt,Jurkat NFkB inh,697 NFkB inh,Jurkat NFkB conf
COc1ccccc1N=C1SC(C(=O)Nc2cccc(Cl)c2Cl)C(N)=C1C(N)=O (configuration not stated),-5,3,58*,-16,0
CCC1(c2ccccc2)NC(=O)N(CC(=O)Nc2cc(C(F)(F)F)ccc2N2CCCC2)C1=O (configuration not stated),8,nt,54*,10,-17
COc1ccc(Nc2cc(C)nc(NCc3ccccc3)n2)cc1,36,60,35,-18,nt
Fc1ccc2c(Cl)c(-c3nnc(-c4cccs4)o3)sc2c1,-73,-6,-163,-238,-91
CCOC(=O)c1cccc(NC(=O)C2CCCN2S(=O)(=O)c2cccc3cccnc23)c1 (configuration not stated),0,-5,13,-5,nt
CC(C)(C)SCCNC(=O)c1ccc(CN2CCc3ccccc3C2)cc1,-1,-1,-19,-35,nt
Cc1cccc(OCC(=O)Nc2cc(NC(=O)COc3cccc(C)c3)cc(C(=O)O)c2)c1,-2,-2,1,7,nt
Cc1ccccc1N=Nc1c(C)[nH]n(-c2ccccc2)c1=O,5,nt,nt,nt,nt
COc1nc(C)cc(C)c1S(=O)(=O)c1ccc(Cl)cc1,-1,-3,-14,0,nt
O=c1[nH]cnc2c1ncn2C1OC(CO)C(O)C1O (configuration not stated),4,nt,nt,nt,nt
NC(=O)c1ccc(NCC2COc3ccccc3O2)c([N+](=O)[O-])c1 (configuration not stated),-12,-8,-15,12,nt
O=C(NCCCn1ccnc1)c1ccc(F)cc1,-4,nt,-9,-4,nt
CC(C)(C)c1ccc(C(=O)Nc2ccc([N+](=O)[O-])cn2)cc1,-75,6,-182,-96,-113
COc1cc(OC)cc(C(=O)NCc2cccnc2)c1,1,-2,-5,19,nt
Cc1ccc(-n2[nH]c3c4c(ccc3c2=O)C(=O)c2ccccc2C4=O)cc1,-7,2,-5,27,nt
COc1nc(Nc2nc3ccccc3c(=O)[nH]2)nc2ccc(C)cc12,63*,97*,81*,30,-5
C#CCOCCOCCOCCNc1nc(N2CCN(C(=O)CCCCCCCCCCNC(=O)[C@H]([C@@H](C)CC)n3cc(CCCCN=C(N)N)nn3)CC2)nc(N2CCN(C(=O)CCCCCCCCCCNC(=O)[C@@H]([C@H](C)O)n3cc(C)nn3)CC2)n1,-8,15,-2,-8,nt
COc1ccc(-c2nnc(SCC(=O)Nc3ccccc3OC)o2)cc1,-5,-3,-183,-44,-18
Nc1ccc2oc(-c3cccc(Br)c3)nc2c1,-75,-4,-177,-182,-38
Cc1ccc2oc(-c3ccc(C)c(NC(=S)NC(=O)c4cccs4)c3)nc2c1,-59,6,-170,-226,-86
Cc1cc(Nc2nc3ccccc3[nH]c2=O)n(-c2ccccc2)n1,4,-12,25,-80,nt
C=CCn1c(Oc2cc(C)ccc2C)nc2c1c(=O)n(C)c(=O)n2C,2,5,54*,-11,16
O=c1[nH]c(/C(Cl)=C/c2cc(Cl)ccc2O)nc2cc(Cl)ccc12,20,-4,7,3,nt
Cc1ccc(S(=O)(=O)NCC(=O)OCC(=O)Nc2ccc(C)c(S(=O)(=O)N3CCOCC3)c2)cc1,3,-1,-36,17,nt
CCN1/C(=C/c2ccc3ccccc3[n+]2CCCS(=O)(=O)[O-])C=Cc2cc(C)ccc21,12,30,nt,nt,nt
SMILES,Gli-Sufu block,Beta cell apopt,Jurkat NFkB inh,697 NFkB inh,Jurkat NFkB conf
O=C(CSCC(=O)Nc1ccccc1)N/N=C/c1c(O)ccc2ccccc12,7,-11,63*,17,37
Cc1cc(C(=O)Nc2ccc3c(c2)OCCO3)ccc1[N+](=O)[O-],-101,-8,-160,-72,-82
COC(=O)c1[nH]c2c(c1C)C(=O)CC(c1cc(OC)ccc1OC)C2 (configuration not stated),41,8,61*,-27,29
O=C(Sc1cccc2cccnc12)c1ccccc1Br,nt,52,101*,-97,69*
Oc1ccccc1-c1nc(NCCN2CCOCC2)c2ccccc2n1,5,9,-10,12,nt
CCOC(=O)N1CCC(NC(=O)c2ccc3c(c2)N(C)C(=O)/C(=C/c2cccc(OC)c2)S3)CC1,27,30,53*,-11,7
O=C1CC(c2cc(F)ccc2F)c2cc3c(cc2N1)CCC3 (configuration not stated),4,-1,71*,-77,52*
CCCC1(c2ccccc2)NC(=O)N(CC(=O)NCc2ccc(C)cc2)C1=O (configuration not stated),6,0,-29,-4,nt
CCOC(=O)c1sc(N/N=C/c2ccc(N(C)C)cc2)nc1C,-66,-15,-15,-35,nt
CCCCNc1ccc(C(CC(N)=O)NC(=O)c2ccccc2)cc1[N+](=O)[O-] (configuration not stated),17,nt,18,16,nt
O=C(COc1ccccc1[N+](=O)[O-])NCc1cccnc1,-3,-5,14,-10,nt
O=C(Nc1nc(=O)c2ccccc2s1)c1ccccc1,-77,-3,-67,-52,nt
O=C(Cn1nc(Cc2cccnc2)c2ccccc2c1=O)Nc1ccccc1F,-6,-4,-11,-23,nt
Cc1ccc(S(=O)(=O)N(C)CC(=O)NNC(=O)CCNS(=O)(=O)c2cccc(C)c2)cc1,-2,-3,-2,22,nt
Cc1ccccc1NC(=O)c1cccc(NC(=O)c2ccco2)c1,35,nt,-9,-4,nt
COc1ccc(NC(=O)CSCc2cc(=O)n3ccsc3n2)cc1,-9,-7,1,0,nt
N=c1c(C(=O)NCc2ccccc2)cc2c(=O)n3ccccc3nc2n1Cc1ccco1,8,-7,49,-10,nt
O=C(N/C(=C/c1ccc(Br)cc1)C(=O)N1CCCC1=O)c1ccco1,14,-5,5,-4,nt
O=C(CCc1nnc2ccc(N3CCCCC3)nn12)NCc1ccco1,-13,-7,14,4,nt
Cc1nc2ccccc2c(=O)n1NC(=O)c1cc(Br)ccc1Cl,3,-3,-7,-5,nt
CC(C)(C)c1ccc(Oc2ccc(NC(=O)c3ccco3)cn2)cc1,16,75*,53*,-143,40
O=C1/C(=C\c2cccs2)Sc2ccc3ccccc3c21,20,5,-157,-155,-91
CCCC[C@@H]1CNC(=O)C(=O)N1CCc1cc(C(F)(F)F)cc(C(F)(F)F)c1,-4,-4,20,17,nt
CCOC(=O)c1ccc2nc(NC(C)=O)sc2c1,-68,10,nt,nt,nt
CC(=C/c1ccccc1)/C=N/NC(=O)c1cccs1,-51,7,-171,-206,-102
SMILES,Gli-Sufu block,Beta cell apopt,Jurkat NFkB inh,697 NFkB inh,Jurkat NFkB conf
CCCCCCCCCCCCCCCC[n+]1cccc(C(=O)N(CC)CC)c1,72*!,91*,86*,-28,75*
O=c1c2ccccc2c(-c2n[nH]c(=S)o2)nn1Cc1ccccc1,-9,1,9,16,nt
CCCCN1C(Nc2ccccc2)=NC[C@@H]1Cc1ccccc1,34,-3,-5,4,nt
Cc1ccc([N+](=O)[O-])cc1NC(=O)CCc1ccccc1,4,0,-8,11,nt
COc1ccc(C(=S)N2CCN(c3cccc(Cl)c3)CC2)c(OC)c1,9,15,63*,-38,-5
Cc1ccc2oc(-c3ccc(C)c(NC(=O)Cc4cccs4)c3)nc2c1,-12,6,-61,-46,nt
Cc1ccc(/C=N/NC(=O)c2ccc3c(c2)OCCO3)s1,-19,8,16,-148,nt
